This is an account of results in PubChem BioAssay (NCATS).

SMILES strings stand for the structures. Results filed as inconclusive are left out. Active and inactive are the calls of the source. Calls follow the shape of the dose curve; as a rule, active = well fitted curve in the direction sought with a large enough effect; inconclusive = small, poorly fitted or top-dose-only effect, or another doubt; inactive = no such curve, though single readings can be large; an effect the other way counts as inactive or inconclusive.

Assay [1] can be described thus: qHTS of pediatric cancer cell lines to identify multiple opportunities for drug repurposing: Confirmatory screen for Rh41 cells (AID 1347123).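 Also: 48 h compound exposure; nearly all actives have a fitted effect of over 60% in size.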 Also: potency is read from the fitted curve at half-maximal effect. The essentials: (§1)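 Cells (500-1,000/well) rested 5 h, then received compounds for 48 h; metabolically active cells were measured by CellTiter-Glo luminescence. Final concentrations spanned up to 46 µM (MIPE, 11-point) or 0.59 nM-46 µM (NPC, 8-point) in primary screens, 11-point in follow-ups.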
Background: qHTS replaces the single test concentration by a dilution series.

The nature of assay [2]: qHTS of pediatric cancer cell lines to identify multiple opportunities for drug repurposing: Confirmatory screen for Rh18 cells (AID 1347125). Also: nearly all actives have a fitted effect of over 55% in size. Also: potency is read from the fitted curve at half-maximal effect. The essentials: as §1
The nature of assay [3]: qHTS of pediatric cancer cell lines to identify multiple opportunities for drug repurposing: Confirmatory screen for Saos-2 cells (AID 1347127). Also: nearly all actives have a fitted effect of over 60% in size. Also: potency is read from the fitted curve at half-maximal effect. The essentials:
as §1

The test system of assay [4] is Zika virus NS2B-NS3 protease (unlinked complex). The assay is described as follows: Primary screen GU Rhodamine qHTS for Zika virus inhibitors: Unlinked NS2B-NS3 protease assay (AID 1347159). Also: nearly all actives have a fitted effect of over 60% in size. The essentials: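 Noncovalent NS2B hydrophilic domain/NS3 protease complex (25 nM final) in 10 mM Tris-HCl pH 8.0, 0.01% Tween 20, preincubated 15 min with compounds (up to 114 microM), then 1.5 microM Rhodamine110 substrate. Fluorescence change over 15 min fitted to 4-parameter Hill.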

The test system of assay [5] is Zika virus NS2B-NS3 protease (linked construct). Put plainly: Primary screen NINDS Rhodamine qHTS for Zika virus inhibitors (AID 1347160). Also: nearly all actives have a fitted effect of over 55% in size. The essentials:
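Purified NS2B-NS3 protease with the NS2B hydrophilic domain joined by a flexible linker (25 nM) in 10 mM Tris-HCl pH 8.0, 0.01% Tween 20, preincubated 15 min at RT with compound; Rhodamine110 peptide substrate 1.5 µM; fluorescence change over 15 min; 4-parameter Hill fit.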

Assay [6] is described as follows: qHTS of pediatric cancer cell lines to identify multiple opportunities for drug repurposing: Confirmatory screen for RD cells (AID 1347124).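 Also: cells exposed to compound for 48 h before viability readout; nearly all actives have a fitted effect of over 65% in size.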 Also: potency is read from the fitted curve at half-maximal effect. The essentials:
as §1

The nature of assay [7]: qHTS of pediatric cancer cell lines to identify multiple opportunities for drug repurposing: Confirmatory screen for Rh30 cells (AID 1347126). Also: nearly all actives have a fitted effect of over 55% in size. Also: potency is read from the fitted curve at half-maximal effect. The essentials: as §1
Assay [8] is described as follows: qHTS of pediatric cancer cell lines to identify multiple opportunities for drug repurposing: Confirmatory screen for OHS-50 cells (AID 1347128).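 Also: compound exposure lasted 48 h at 37 degrees C; nearly all actives have a fitted effect of over 55% in size.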 Also: potency is read from the fitted curve at half-maximal effect. The essentials: as §1
Assay [9] is described as follows: qHTS of pediatric cancer cell lines to identify multiple opportunities for drug repurposing: Confirmatory screen for SK-N-SH cells (AID 1347129).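 Also: cells exposed to compound for 48 h before viability read; nearly all actives have a fitted effect of over 60% in size.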 Also: potency is read from the fitted curve at half-maximal effect. The essentials:
as §1

For assay [10], the system named is Zika virus NS2B-NS3 protease. The assay is described as follows: Primary screen GU AMC qHTS for Zika virus inhibitors (AID 1347154). Also: nearly all actives have a fitted effect of over 70% in size. Also: potency is read from the fitted curve at half-maximal effect. The essentials:
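Fluorogenic AMC-substrate cleavage by noncovalent NS2B-NS3 protease complex (25 nM, pH 8.0 Tris buffer with Tween 20) followed for 15 minutes at room temperature (~20% conversion). Percent inhibition from ex340/em450 signal change, fitted by 4-parameter Hill equation.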

Assay [11] has as its target Furin (Homo sapiens) (UniProt P09958). The assay is described as follows: Furin counterscreen qHTS for Zika virus inhibitors (AID 1347149).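 Also: purified recombinant full-length human furin enzyme at 5 nM; fluorescence gain from furin cutting a BOC-RVRR-AMC peptide substrate over 15 min; top concentration of the series differs between compounds; nearly all actives have a fitted effect of over 70% in size.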 The essentials: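 Fluorogenic cleavage of BOC-RVRR-AMC (2 microM final, Km ~15 µM) was monitored (ex 340, em 450 nm) at 37C after 15 min RT preincubation of 5 nM furin with compounds in HEPES pH 7.0 buffer with CaCl2 and Triton X-100. Percent inhibition was fitted to a 4-parameter Hill curve.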
(Counterscreens check selectivity or assay interference.)

Assay [12] has as its system Zika virus NS2B-NS3 protease (linked construct). Put plainly: Confirmatory screen NINDS AMC qHTS for Zika virus inhibitors (AID 1347152).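 Also: AMC fluorescence gain from cleaved Bz-Nle-KRR-AMC substrate over 15 min; top concentration of the series differs between compounds; nearly all actives have a fitted effect of over 70% in size.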 The essentials:
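Linked NS2B-NS3 protease, 1 nM, in 10 mM Tris-HCl pH 8.0, 0.01% Tween 20; compounds preincubated 15 min at room temperature. Nle-KRR-AMC 10 microM (Km 18.3 µM); 15-min fluorescence change (340/450 nm) fitted to 4-parameter Hill.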

Assay [13] relates to Zika virus NS2B-NS3 protease (unlinked complex). Put plainly: Confirmatory screen GU AMC qHTS for Zika virus inhibitors (AID 1347153). Also: nearly all actives have a fitted effect of over 70% in size. The essentials: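 Unlinked NS2B-NS3 complex (25 nM) in 10 mM Tris-HCl pH 8.0, 0.01% Tween 20 preincubated 15 min with compound, then 10 microM Bz-Nle-KRR-AMC (Km 18.3 µM). Fluorescence change over 15 min, normalized, Hill-fitted.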
Assay [14] can be described thus: Confirmatory screen NINDS Rhodamine qHTS for Zika virus inhibitors (AID 1347161). The essentials: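 Percent inhibition, normalized to uninhibited and enzyme-free controls, is fitted to a 4-parameter Hill equation. Fluorescence change comes from a 15-min cleavage of 1.5 microM bis-peptide Rhodamine110 substrate by 25 nM linked NS2B-NS3 at room temperature.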

Furin (Homo sapiens), sequence (P09958 whole entry, looked up): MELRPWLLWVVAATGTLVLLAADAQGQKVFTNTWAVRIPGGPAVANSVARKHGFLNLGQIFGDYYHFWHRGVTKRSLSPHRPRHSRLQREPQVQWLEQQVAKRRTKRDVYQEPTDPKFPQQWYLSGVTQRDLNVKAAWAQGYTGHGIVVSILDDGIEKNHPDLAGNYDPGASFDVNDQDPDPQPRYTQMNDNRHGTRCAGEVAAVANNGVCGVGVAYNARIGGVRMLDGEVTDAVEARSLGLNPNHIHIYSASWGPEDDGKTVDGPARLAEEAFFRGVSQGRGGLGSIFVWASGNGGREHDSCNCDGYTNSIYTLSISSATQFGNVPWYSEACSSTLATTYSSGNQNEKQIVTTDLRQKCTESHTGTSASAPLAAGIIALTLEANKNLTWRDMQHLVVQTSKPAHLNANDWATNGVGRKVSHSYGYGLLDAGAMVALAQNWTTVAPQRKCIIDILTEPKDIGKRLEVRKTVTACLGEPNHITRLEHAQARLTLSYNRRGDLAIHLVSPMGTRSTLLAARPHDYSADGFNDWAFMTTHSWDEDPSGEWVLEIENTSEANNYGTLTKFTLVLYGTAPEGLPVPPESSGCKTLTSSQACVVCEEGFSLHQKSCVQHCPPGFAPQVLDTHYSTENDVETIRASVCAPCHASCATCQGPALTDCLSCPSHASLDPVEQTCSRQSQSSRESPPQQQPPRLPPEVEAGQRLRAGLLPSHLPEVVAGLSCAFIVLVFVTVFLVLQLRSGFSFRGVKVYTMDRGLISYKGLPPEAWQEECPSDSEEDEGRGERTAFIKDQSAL

Consider `N#Cc1c(C2CCNCC2)cc(-c2c(O)cccc2OCC2CC2)nc1N`, for which, in [1], the Potency is 3.29 µM (active). Besides, the Potency result in [2], in [3], in [4] and in assay [5] was “inactive” each time.
For the molecule `CC(=O)SCC(Cc1ccccc1)C(=O)NCC(=O)OCc1ccccc1` (stereo not given), the Potency result in assay [6], in assay [2], in assay [7], in assay [3], in assay [8] and in [9] was “inactive” in each case. The Potency result in [10] was “inactive”.
For `COc1cc(OC)c(C=CS(=O)(=O)Cc2ccc(OC)c(NCC(=O)O)c2)c(OC)c1`, the Potency in [1] is 0.293 µM (active); in [3], 0.329 µM (active). Moreover, the Potency result in assay [2] and in assay [10] was “inactive” each time.
`CNC(=O)c1cccc(-c2ccc3c(N4CCOC[C@H]4C)nc(N4CCOC[C@H]4C)nc3n2)c1`: the Potency was 0.585 µM (active) in [1], 2.64 µM (active) in [9] and 24.1 µM (active) in [10]. For the same molecule, the Potency result in [11], in assay [12], in [13] and in [14] was “inactive” each time.
In the case of `O=C1NC(=O)C(=Cc2ccc3nccc(-c4ccncc4)c3c2)S1`, the Potency in assay [1] is 2.61 µM (active); in [6] it was 7.37 µM (active); in [3] it was 2.93 µM (active); in [9], 4.18 µM (active).
In the case of `COC(=O)C=CC(=O)OC`, the Potency was 23.3 µM (active) in assay [1], 14.7 µM (active) in [2] and 4.14 µM (active) in [7]. In addition, the Potency entry in [3], in [8] and in assay [10] was “inactive” each time.
As to `C#CCC(Cc1cnc2nc(N)nc(N)c2n1)c1ccc(C(=O)N[C@@H](CCC(=O)O)C(=O)O)cc1` (stereo not given in full), the Potency result in assay [1] and in assay [2] was “inactive” throughout. The figures for the Potency in assay [6] and in assay [8] were 0.233 µM (active) and 0.0414 µM (active), respectively.
In the case of `COc1cc(O)c2c(c1)C1OC1C[C@H](O)[C@H](O)C(=O)C=CC[C@H](C)OC2=O` (stereo not given in full), the Potency in assay [1] is 0.165 µM (active); in assay [2] it was 18.5 µM (active); in [3] it was 9.27 µM (active); in assay [9] it was 4.69 µM (active).
As for `CC(C)NC[C@@H](C(=O)N1CCN(c2ncnc3c2[C@H](C)C[C@H]3O)CC1)c1ccc(Cl)cc1`, the Potency in assay [1] was 0.737 µM (active); in assay [3], 6.57 µM (active); in assay [9], 16.6 µM (active). Moreover, the Potency result in assay [10] is “inactive”.
